High-throughput results: PubChem, several laboratories
The list is not random: actives were taken first. Their share in the collection is about 12%.
CHOP inhibitor = blocks CHOP induction under ER stress; CHO-K1 CHOP-promoter luciferase, tunicamycin-induced, 15-18 h; inhibition, % at 10 µM; 220,000 tested, 3.8% active;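 active = compounds that reduced the stress-induced luciferase reporter signal by more than about 70% of percent inhibition, limit read from the data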
WT yeast gro inh = growth inhibition of WT yeast, mitochondrial fusion screen; 190,000 tested, 2.1% active; AID 1362; mitochondrial fusion phenotypic screen, WT strain; inhibition, % at 10 µM; in the data active = inhibition above about 58%; tested in S. cerevisiae
Lmaj promast = Leishmania major promastigote growth inhibition; Leishmania major promastigotes, resazurin fluorescence viability; inhibition, % at 10 µM; 200,000 tested, 9% active; AID 1063; in the data active = inhibition above about 50%;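 note: promastigotes grown with compound for 44 hours at 28 °C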
Arbovirus anti = arbovirus infection inhibition; arbovirus infection cell-based antiviral screen; inhibition, % at 10 µM; 200,000 tested, 0.37% active; in the data active = inhibition above about 30%
Each line names hits and unclear results; the compound was inactive in the other large screens.

Clc1ccc2c(c1)C(c1ccccc1Cl)=NCc1nnc(N3CCN(CCSc4ccccc4)CC3)n1-2	WT yeast gro inh 76.1
CCNc1cc(N2CCNCC2)ccc1[N+](=O)[O-]	none
CCN(CC)C(=O)c1ccc(NC(=O)COc2ccc([N+](=O)[O-])cc2Cl)cc1	Lmaj promast 50.1
Cc1cccc(N/N=C(\C(N)=O)C2=NC(C)(C)Cc3ccccc32)c1	none
COc1cccc(C2(O)CCSCC2CN(C)C)c1 (stereo not drawn)	none
Cc1cc(C=C2C(=O)NC(=S)NC2=O)c(C)n1-c1ccc2c(c1)OCO2	Lmaj promast 86.4
Cc1ccccc1N1C(=O)NC(=O)/C(=C\c2cc(Br)c(N3CCOCC3)o2)C1=O	CHOP inhibitor 72.3
CCN1C[C@]2(C)CC[C@H](O)[C@@]34C5C[C@@H]6[C@@H](OC)C[C@@](O)(C5[C@H]6O)[C@@H](CC23)C14 (stereo partly drawn)	none (no result: WT yeast gro inh, Lmaj promast, Arbovirus anti)
CC(=O)OC1N=C(c2ccccc2)c2ccccc2NC1=O (stereo not drawn)	none
N[C@@H](Cn1ccc(=O)[nH]c1=O)C(=O)O	none (no result: WT yeast gro inh, Lmaj promast, Arbovirus anti)
c1ccc(-c2[nH]c(-c3ccccc3)[n+](CC3CO3)c2-c2ccccc2)cc1 (stereo not drawn)	WT yeast gro inh 58.9
CCOC(=O)c1c(N)n(CCN2CCCCC2)c2nc3ccccc3nc12	Lmaj promast 54.9
C[N+](C)(C)CC(=O)O	none (no result: WT yeast gro inh, Lmaj promast, Arbovirus anti)
COc1ccc(C(O)c2ccccc2OP(=O)(N(C)C)N(C)C)cc1 (stereo not drawn)	Lmaj promast 66.3
CCCCNC(=S)N1CCn2cccc2C1c1cccnc1 (stereo not drawn)	Lmaj promast 92.3
C=CCn1c(O)c(C=NCCCn2ccnc2)c(=O)[nH]c1=O	none (no result: WT yeast gro inh, Lmaj promast, Arbovirus anti)
COc1ccccc1N1CCN(Cc2ccc(Cl)cc2Cl)CC1	none
COCCCn1c(N)c(C(=O)OC(C)COC)c2nc3ccccc3nc21 (stereo not drawn)	none
O=C1CC(c2ccccc2)CN1 (stereo not drawn)	none (no result: WT yeast gro inh, Lmaj promast, Arbovirus anti)
Cc1ccc(OP(=O)(NCc2ccccc2)Oc2ccc(C)cc2)cc1	none
CCN(CCNc1ccc([N+](=O)[O-])c2cccnc12)S(=O)(=O)c1ccc(Cl)cc1	Lmaj promast 88.6
O=[N+]([O-])c1ccc(N2CCNCC2)cc1N1CCCCC1	Lmaj promast 75.8
C#CCN(C)[C@H](C)Cc1ccccc1	none (no result: Lmaj promast)
CC(=O)OC1N=C(c2ccccc2)c2cc(C)ccc2NC1=O (stereo not drawn)	Lmaj promast 74.7
c1ccc(CCN2CCC(N3CCN(c4ccccc4)CC3)CC2)cc1	Lmaj promast 94.5
CN(CC1COc2ccccc2O1)c1nc(-c2cccnc2)nc2ccccc12 (stereo not drawn)	WT yeast gro inh 79.8, Lmaj promast 68.8
Clc1ccc2c(c1)C(c1ccccc1Cl)=NCc1nnc(N3CCN(CCOc4ccccc4)CC3)n1-2	CHOP inhibitor 88.3, WT yeast gro inh 59.8
c1ccc2c3c([nH]c2c1)C1(CCNCC1)NCC3	none (no result: WT yeast gro inh, Lmaj promast, Arbovirus anti)
Nc1ccc(CCN2CCN(c3cccc(C(F)(F)F)c3)CC2)cc1	none (no result: WT yeast gro inh, Lmaj promast, Arbovirus anti)
CCOc1ccc([N+](=O)[O-])cc1CNCCc1ccccc1	Lmaj promast 96.5
O=[N+]([O-])c1ccc(NCCCN2CCOCC2)c2ncccc12	Lmaj promast 86.9
CCCCN(Cc1ccccc1)C1CCN(CCc2ccccc2)CC1	Lmaj promast 90.5
Cc1ccc(OP(=O)(NC(C)c2ccccc2)Oc2ccc(C)cc2)cc1 (stereo not drawn)	CHOP inhibitor 77.4
O=P(Nc1cccc(Cl)c1)(Oc1ccccc1)Oc1ccccc1	WT yeast gro inh 79.3
CCCCCCOc1ccc(CN2CCN(C)CC2)cc1	Lmaj promast 99.9
COC(=O)C(O)(c1ccc(NC(=O)c2cccs2)cc1)C(F)(F)F (stereo not drawn)	none (no result: WT yeast gro inh, Lmaj promast, Arbovirus anti)
CC(NCc1ccc(Cl)cc1)C(O)c1ccccc1 (stereo not drawn)	Lmaj promast 87.0
CCCCn1c(NS(=O)(=O)c2ccccc2)c(C(=O)OCC)c2nc3ccccc3nc21	Lmaj promast 99.0
O=c1[nH]c(=O)n(Cc2ccccc2)c(O)c1/C=C1\C=Nc2ccccc21	CHOP inhibitor 83.0
CC(CCc1ccccc1)NC(C)C(O)c1ccc(O)cc1 (stereo not drawn)	Lmaj promast 89.4
O=c1[nH]c2ccccc2o1	none
COc1cccc(NP(=O)(Oc2ccccc2)Oc2ccccc2)c1	none
Cc1ccc2c(c1)c(=O)c1c3n2CCN(CC2CO2)C3CC1 (stereo not drawn)	none
Clc1ccccc1CN1CCN(c2ccccc2Cl)CC1	WT yeast gro inh 70.3
O=C1CN=C(c2ccccc2)c2cc(Br)ccc2N1Cc1cc(=O)n2ccccc2n1	Lmaj promast 82.3
CCN(CCNc1ccc([N+](=O)[O-])c2cccnc12)S(=O)(=O)c1ccccc1	none
Cn1c(NN=O)nc2ccccc21	Lmaj promast 97.4
CN1CCN(Cc2nnc3n2-c2ccc(Cl)cc2C(c2ccccc2)=NC3)CC1	none
Ic1ccccc1CNC1C2CCN(CC2)C1C(c1ccccc1)c1ccccc1 (stereo not drawn)	none (no result: WT yeast gro inh, Lmaj promast, Arbovirus anti)
CCOc1c(Cl)cc(CNC(C)C(O)c2ccccc2)cc1OC (stereo not drawn)	none
CC12CN3CC(C)(CN(C1)C3c1cccnc1)C2=O (stereo not drawn)	none
CC(Cc1ccccc1Sc1ccccc1O)N(C)C (stereo not drawn)	Lmaj promast 99.8
Cc1cccc(NP(=O)(Oc2ccccc2F)Oc2ccccc2F)c1C	Lmaj promast 80.5
O=C(CN1C(=O)CN=C(c2ccccc2Cl)c2cc(Cl)ccc21)NCc1ccco1	Lmaj promast 97.4
O=[N+]([O-])c1cccc(CN2CCN(Cc3ccc(Br)cc3)CC2)c1	Lmaj promast 86.7
CC(NCc1cccc(Cl)c1Cl)C(O)c1ccccc1 (stereo not drawn)	none
CCC1C(c2ccccc2)NC(c2ccccc2)CC1(O)c1ccc(F)cc1 (stereo not drawn)	none (no result: WT yeast gro inh, Lmaj promast, Arbovirus anti)
COc1cccc(NP(=O)(Oc2ccccc2Cl)Oc2ccccc2Cl)c1	CHOP inhibitor 91.0
CCCNS(=O)(=O)c1ccc(OCC(=O)N2CCN(Cc3ccccc3)CC2)cc1	none
CNC(=O)O/N=C/c1nn(C(=O)C(C)(C)C)cc1Br	none (no result: WT yeast gro inh, Lmaj promast, Arbovirus anti)
CCCCn1c(NC(=O)c2ccc(Br)o2)c(C(=O)OCC)c2nc3ccccc3nc21	none
Cc1cccc(OP(N)(N)=O)c1C	none
Cc1cc(C=C2C(=O)NC(=O)NC2=O)c(C)n1-c1ccc2c(c1)OCO2	none
COc1ccc(C2=NCC(=O)N(CC(=O)NCc3ccco3)c3sc4c(c32)CCCC4)cc1	none
Cc1nnc2n1-c1ccc(Cl)cc1C(c1ccccc1)=NC2	none (no result: Lmaj promast)
CNC(=S)N1CCn2cccc2C1c1cccnc1 (stereo not drawn)	Lmaj promast 67.9
CC(NCc1ccc(Cl)cc1Cl)C(O)c1ccccc1 (stereo not drawn)	Lmaj promast 64.4
NCCNc1ccc([N+](=O)[O-])c2cccnc12	none
Cc1ccc(C)c(NC(=S)NCCc2cnc[nH]2)c1	none (no result: WT yeast gro inh, Lmaj promast, Arbovirus anti)
Cc1cc2c(C(C)C)c(O)c(O)c(C=O)c2c(O)c1-c1c(C)cc2c(C(C)C)c(O)c(O)c(C=O)c2c1O	CHOP inhibitor 109.4
CCCCCc1nc2c(c(=O)c3ccccc3n2C)c(=O)n1C1CCCCCC1	CHOP inhibitor 102.9, WT yeast gro inh 97.2, Lmaj promast 98.5
CC(Cc1ccc(OCC(=O)O)cc1)NCC(O)c1cccc(Cl)c1 (stereo not drawn)	none (no result: WT yeast gro inh, Lmaj promast, Arbovirus anti)
